What was measured:
[1] = biological target: Sphingosine kinase 1 (Homo sapiens) (UniProt Q9NYA1); settings: at 1 µM;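 further: mean SPHK1 inhibition value reported from the GSK PKIS kinase panel screen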
[2] = biological target: T1, Sphingosine kinase 2 (Homo sapiens) (UniProt Q9NRA0); settings: at 0.1 µM
T1 sequence (whole entry): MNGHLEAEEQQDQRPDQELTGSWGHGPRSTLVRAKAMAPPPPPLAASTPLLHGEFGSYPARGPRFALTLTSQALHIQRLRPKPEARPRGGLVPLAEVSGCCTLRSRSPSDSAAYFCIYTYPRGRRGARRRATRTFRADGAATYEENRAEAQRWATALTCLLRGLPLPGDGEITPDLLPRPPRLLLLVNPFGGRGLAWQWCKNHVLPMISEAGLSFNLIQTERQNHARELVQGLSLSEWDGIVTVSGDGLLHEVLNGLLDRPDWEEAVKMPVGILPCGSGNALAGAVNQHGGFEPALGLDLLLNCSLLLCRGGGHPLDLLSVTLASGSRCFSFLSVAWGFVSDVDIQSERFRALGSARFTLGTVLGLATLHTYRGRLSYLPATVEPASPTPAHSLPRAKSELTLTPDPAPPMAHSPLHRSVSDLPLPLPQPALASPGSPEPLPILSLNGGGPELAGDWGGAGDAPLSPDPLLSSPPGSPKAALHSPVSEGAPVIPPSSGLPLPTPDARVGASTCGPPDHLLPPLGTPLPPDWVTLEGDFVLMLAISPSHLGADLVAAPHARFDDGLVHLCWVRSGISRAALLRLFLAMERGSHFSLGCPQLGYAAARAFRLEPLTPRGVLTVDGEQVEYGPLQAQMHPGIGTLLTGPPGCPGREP

[3] = biological target: T1, Sphingosine kinase 2 (Homo sapiens); settings: at 1 µM
[4] = biological target: Casein kinase II subunit alpha (Homo sapiens) (UniProt P68400); settings: at 0.1 µM
Casein kinase II subunit alpha (Homo sapiens), sequence (P68400 whole entry, looked up): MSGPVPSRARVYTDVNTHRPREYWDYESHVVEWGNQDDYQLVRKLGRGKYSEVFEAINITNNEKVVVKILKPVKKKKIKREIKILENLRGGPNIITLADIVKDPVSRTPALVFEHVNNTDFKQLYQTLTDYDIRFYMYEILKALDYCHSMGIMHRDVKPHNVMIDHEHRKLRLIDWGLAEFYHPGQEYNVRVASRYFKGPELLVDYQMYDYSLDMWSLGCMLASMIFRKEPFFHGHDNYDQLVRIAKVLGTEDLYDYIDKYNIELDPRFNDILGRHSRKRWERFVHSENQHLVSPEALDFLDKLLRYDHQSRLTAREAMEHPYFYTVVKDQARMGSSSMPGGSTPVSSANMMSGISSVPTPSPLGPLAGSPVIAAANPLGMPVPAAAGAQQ

[5] = biological target: Casein kinase II subunit alpha (Homo sapiens) (UniProt P68400); settings: at 1 µM
[6] = biological target: T2, Inhibitor of nuclear factor kappa-B kinase subunit alpha (Homo sapiens) (UniProt O15111); settings: at 0.1 µM
T2 sequence (whole entry): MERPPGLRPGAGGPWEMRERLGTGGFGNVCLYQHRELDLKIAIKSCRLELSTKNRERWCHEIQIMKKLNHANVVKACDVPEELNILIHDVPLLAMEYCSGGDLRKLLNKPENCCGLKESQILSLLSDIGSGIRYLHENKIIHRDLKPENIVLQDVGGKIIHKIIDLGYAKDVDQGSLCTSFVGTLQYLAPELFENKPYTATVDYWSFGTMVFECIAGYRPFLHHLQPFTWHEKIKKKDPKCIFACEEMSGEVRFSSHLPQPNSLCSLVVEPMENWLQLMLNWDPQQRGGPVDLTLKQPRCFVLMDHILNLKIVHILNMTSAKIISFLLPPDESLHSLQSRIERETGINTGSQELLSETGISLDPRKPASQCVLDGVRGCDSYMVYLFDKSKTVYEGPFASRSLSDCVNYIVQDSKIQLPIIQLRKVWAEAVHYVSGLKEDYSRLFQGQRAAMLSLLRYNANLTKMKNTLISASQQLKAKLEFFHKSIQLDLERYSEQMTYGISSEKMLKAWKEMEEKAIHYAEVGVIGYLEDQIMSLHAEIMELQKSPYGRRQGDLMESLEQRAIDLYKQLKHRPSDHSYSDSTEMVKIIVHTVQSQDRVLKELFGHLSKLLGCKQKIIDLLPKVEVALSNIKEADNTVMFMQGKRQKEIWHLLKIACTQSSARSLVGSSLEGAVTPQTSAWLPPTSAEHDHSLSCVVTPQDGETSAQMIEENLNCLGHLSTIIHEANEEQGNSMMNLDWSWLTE

[7] = biological target: T2, Inhibitor of nuclear factor kappa-B kinase subunit alpha (Homo sapiens); settings: at 1 µM
[8] = biological target: T3, Inhibitor of nuclear factor kappa-B kinase subunit beta (Homo sapiens) (UniProt O14920); settings: at 0.1 µM
T3 sequence (whole entry): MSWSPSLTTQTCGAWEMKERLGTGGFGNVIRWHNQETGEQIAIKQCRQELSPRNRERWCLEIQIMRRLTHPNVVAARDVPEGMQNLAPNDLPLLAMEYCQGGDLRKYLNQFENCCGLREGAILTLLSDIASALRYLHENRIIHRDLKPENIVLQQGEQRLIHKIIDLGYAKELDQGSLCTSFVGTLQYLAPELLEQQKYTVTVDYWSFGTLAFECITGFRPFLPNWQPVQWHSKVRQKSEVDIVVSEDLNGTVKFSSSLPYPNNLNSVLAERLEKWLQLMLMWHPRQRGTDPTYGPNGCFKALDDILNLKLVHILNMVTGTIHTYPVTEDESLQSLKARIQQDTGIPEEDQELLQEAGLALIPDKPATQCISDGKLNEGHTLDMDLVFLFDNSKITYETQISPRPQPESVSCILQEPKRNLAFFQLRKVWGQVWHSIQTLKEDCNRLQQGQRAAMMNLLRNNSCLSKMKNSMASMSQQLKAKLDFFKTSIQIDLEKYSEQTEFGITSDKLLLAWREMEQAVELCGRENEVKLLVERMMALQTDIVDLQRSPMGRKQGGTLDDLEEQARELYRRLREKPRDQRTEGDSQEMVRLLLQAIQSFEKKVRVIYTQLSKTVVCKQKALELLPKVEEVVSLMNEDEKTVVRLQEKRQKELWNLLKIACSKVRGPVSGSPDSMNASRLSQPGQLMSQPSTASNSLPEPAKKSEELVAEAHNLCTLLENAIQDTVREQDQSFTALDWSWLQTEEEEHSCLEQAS

[9] = biological target: T3, Inhibitor of nuclear factor kappa-B kinase subunit beta (Homo sapiens); settings: at 1 µM
[10] = biological target: T4, Inhibitor of nuclear factor kappa-B kinase subunit epsilon (Homo sapiens) (UniProt Q14164); settings: at 0.1 µM;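 further: mean inhibition of IKKε reported, from the GSK PKIS dataset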
T4 sequence (whole entry): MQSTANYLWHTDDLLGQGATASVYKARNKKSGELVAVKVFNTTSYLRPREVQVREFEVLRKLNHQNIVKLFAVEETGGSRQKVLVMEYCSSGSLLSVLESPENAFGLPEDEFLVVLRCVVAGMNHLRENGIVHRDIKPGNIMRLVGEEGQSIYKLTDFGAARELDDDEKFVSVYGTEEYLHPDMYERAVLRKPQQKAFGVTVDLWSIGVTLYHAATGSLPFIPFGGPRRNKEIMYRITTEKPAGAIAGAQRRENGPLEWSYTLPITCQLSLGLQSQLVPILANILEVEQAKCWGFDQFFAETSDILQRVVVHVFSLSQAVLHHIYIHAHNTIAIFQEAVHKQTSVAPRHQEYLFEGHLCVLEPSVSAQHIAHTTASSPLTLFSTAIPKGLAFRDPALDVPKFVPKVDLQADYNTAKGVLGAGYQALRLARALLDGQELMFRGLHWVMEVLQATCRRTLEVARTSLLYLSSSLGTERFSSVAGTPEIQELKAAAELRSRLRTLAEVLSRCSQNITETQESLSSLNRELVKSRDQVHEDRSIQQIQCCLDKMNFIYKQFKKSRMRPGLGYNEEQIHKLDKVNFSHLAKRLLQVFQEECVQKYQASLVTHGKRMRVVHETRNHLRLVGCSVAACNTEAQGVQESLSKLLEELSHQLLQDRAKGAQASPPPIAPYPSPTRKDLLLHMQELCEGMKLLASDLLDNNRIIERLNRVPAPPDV

Sphingosine kinase 1 (Homo sapiens), sequence (Q9NYA1 whole entry): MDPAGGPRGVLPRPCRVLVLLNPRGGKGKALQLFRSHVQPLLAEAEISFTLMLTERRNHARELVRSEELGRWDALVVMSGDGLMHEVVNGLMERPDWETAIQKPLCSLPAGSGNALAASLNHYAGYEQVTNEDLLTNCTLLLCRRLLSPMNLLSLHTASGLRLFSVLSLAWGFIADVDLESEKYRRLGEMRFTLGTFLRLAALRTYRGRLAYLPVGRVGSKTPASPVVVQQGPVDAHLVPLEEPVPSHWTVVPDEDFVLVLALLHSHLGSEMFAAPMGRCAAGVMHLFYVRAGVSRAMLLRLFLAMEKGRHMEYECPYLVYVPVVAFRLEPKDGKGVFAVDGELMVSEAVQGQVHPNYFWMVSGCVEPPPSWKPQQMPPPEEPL

Row | Structure (SMILES) | inhibition [1] | inhibition [2] | inhibition [3] | inhibition [4] | inhibition [5] | inhibition [6] | inhibition [7] | inhibition [8] | inhibition [9] | inhibition [10]
1 | COC(=O)Nc1nc2ccc(Oc3ccc(NC(=O)Nc4cccc(Cl)c4)cc3)cc2[nH]1 | -0.57% | 0% | 0% | 4.68% | 1.84% | -0.79% | 6.02% | -0.04% | 1.06% | 4.59%
2 | CCn1c(-c2nonc2N)nc2c(C#CC(C)(C)O)nc(OC[C@H](N)c3ccccc3)cc21 | 0.93% | -0.49% | 0% | 1.82% | 4.54% | 3.2% | 2.58% | 1.71% | 4.92% | 8.21%
3 | COc1cc(/C=N/Nc2ncnc3[nH]ncc23)ccc1O | -2.47% | 0.06% | 0.42% | 8.38% | 34.8% | 14.9% | 62% | 5.05% | 13.6% | 0.87%
4 | c1cc(-c2cnn3nc(N4CCOCC4)ccc23)nc(NC2CC2)n1 | 0.41% | 0% | 1.66% | 1.46% | 7.14% | 6.71% | 15.7% | 3.81% | 5.82% | 2.67%
5 | CCn1c(-c2nonc2N)nc2cnc(Oc3cccc(NC(=O)c4ccc(N(C)C)cc4)c3)cc21 | -3.07% | 0% | 2.32% | 0.64% | 0.04% | 5.93% | 2.52% | 2.96% | 1.85% | 3.07%
6 | CS(=O)(=O)CCNCc1coc(-c2ccc3ncnc(Nc4ccc(OCc5ccccc5)cc4)c3c2)c1 | -1.49% | 0% | -0.98% | 1.05% | 6.53% | 4.1% | 2.85% | 3.35% | 5.11% | 4.2%
7 | CCn1c(-c2nonc2N)nc2c(C#CC(C)(C)O)ncc(OC3CCNCC3)c21 | 4.1% | -2.62% | 0.82% | 5.58% | 2.13% | 3.92% | 0.96% | 4.3% | 5.45% | 79.5%
8 | COc1cccc(-c2c[nH]c3c(N/N=C/c4ccncc4)ncnc23)c1 | 0.2% | 1.73% | -1% | 8.8% | 43.7% | 9.76% | 9.01% | 2.82% | 1.73% | 2.96%
9 | NS(=O)(=O)c1ccc(Nc2ncc(-c3ccccc3)o2)cc1 | 0% | -1.43% | -1.09% | 3.56% | 10.3% | 6.23% | 15.3% | 3.35% | 11.7% | 4.43%
10 | Fc1cccc(COc2ccc(Nc3ncnc4sc(-c5ccco5)cc34)cc2Cl)c1 | -6.23% | -2.56% | -0.56% | 8.17% | 3.13% | 8.13% | 10.1% | 5.86% | 6.49% | 6.22%
11 | CN1CCC(n2cnc(-c3ccc(F)cc3)c2-c2ccnc(Nc3ccccc3)n2)CC1 | -6.88% | -0.42% | 0.78% | 3.62% | 8.56% | 6.78% | 1.62% | 2.83% | 3.93% | 3.59%
12 | Cc1ccc2c(-c3ccnc(Nc4ccccc4)n3)c(-c3ccc(F)cc3)nn2n1 | 1.05% | -1.64% | 0% | 1.08% | -2.67% | 5% | 0.7% | 4.32% | 1.74% | 1.25%
13 | CCn1c(-c2nonc2N)nc2ccccc21 | 1.74% | 13.1% | -0.24% | 0.89% | -1.31% | -3.92% | -1.19% | 2.35% | -1% | 2.9%
14 | c1ccc(-c2nc3n(c2-c2ccc4c(c2)OCO4)CCC3)nc1 | 0.44% | -0.36% | 0% | 0.8% | 1.12% | 0.69% | -5.83% | 3.06% | -0.72% | 1.33%
15 | COc1ccc(-c2cc3c(N)ncnc3o2)cc1 | 0.27% | 0.92% | -0.08% | 4.9% | 14.2% | -1.6% | -3.79% | -0.63% | 6.4% | -2.31%
